Screening data (PubChem BioAssay)
An excerpt weighted towards active compounds, which were near 0.58% of everything screened.
Y pestis TopoI – Y. pestis Topo-I inhibition via cleavage products; AID 504884; 360,000 compounds, 0.064% hits; Y. pestis Topo-I cleavage product accumulation, plate reader; activity, % at 10 µM; in the data active = activity above about 50%, passing the limit was not always enough; inconclusive = no clear call, values can overlap the other calls
TcdB GH inh – blocks C. difficile toxin B glycohydrolase activity; inhibition, % at 9.99 µM; TcdB glycohydrolase enzymatic assay, plate reader; P18177; 350,000 compounds, 0.24% hits; in the data active = inhibition above about 10%
Target sequence (P18177 whole entry, looked up): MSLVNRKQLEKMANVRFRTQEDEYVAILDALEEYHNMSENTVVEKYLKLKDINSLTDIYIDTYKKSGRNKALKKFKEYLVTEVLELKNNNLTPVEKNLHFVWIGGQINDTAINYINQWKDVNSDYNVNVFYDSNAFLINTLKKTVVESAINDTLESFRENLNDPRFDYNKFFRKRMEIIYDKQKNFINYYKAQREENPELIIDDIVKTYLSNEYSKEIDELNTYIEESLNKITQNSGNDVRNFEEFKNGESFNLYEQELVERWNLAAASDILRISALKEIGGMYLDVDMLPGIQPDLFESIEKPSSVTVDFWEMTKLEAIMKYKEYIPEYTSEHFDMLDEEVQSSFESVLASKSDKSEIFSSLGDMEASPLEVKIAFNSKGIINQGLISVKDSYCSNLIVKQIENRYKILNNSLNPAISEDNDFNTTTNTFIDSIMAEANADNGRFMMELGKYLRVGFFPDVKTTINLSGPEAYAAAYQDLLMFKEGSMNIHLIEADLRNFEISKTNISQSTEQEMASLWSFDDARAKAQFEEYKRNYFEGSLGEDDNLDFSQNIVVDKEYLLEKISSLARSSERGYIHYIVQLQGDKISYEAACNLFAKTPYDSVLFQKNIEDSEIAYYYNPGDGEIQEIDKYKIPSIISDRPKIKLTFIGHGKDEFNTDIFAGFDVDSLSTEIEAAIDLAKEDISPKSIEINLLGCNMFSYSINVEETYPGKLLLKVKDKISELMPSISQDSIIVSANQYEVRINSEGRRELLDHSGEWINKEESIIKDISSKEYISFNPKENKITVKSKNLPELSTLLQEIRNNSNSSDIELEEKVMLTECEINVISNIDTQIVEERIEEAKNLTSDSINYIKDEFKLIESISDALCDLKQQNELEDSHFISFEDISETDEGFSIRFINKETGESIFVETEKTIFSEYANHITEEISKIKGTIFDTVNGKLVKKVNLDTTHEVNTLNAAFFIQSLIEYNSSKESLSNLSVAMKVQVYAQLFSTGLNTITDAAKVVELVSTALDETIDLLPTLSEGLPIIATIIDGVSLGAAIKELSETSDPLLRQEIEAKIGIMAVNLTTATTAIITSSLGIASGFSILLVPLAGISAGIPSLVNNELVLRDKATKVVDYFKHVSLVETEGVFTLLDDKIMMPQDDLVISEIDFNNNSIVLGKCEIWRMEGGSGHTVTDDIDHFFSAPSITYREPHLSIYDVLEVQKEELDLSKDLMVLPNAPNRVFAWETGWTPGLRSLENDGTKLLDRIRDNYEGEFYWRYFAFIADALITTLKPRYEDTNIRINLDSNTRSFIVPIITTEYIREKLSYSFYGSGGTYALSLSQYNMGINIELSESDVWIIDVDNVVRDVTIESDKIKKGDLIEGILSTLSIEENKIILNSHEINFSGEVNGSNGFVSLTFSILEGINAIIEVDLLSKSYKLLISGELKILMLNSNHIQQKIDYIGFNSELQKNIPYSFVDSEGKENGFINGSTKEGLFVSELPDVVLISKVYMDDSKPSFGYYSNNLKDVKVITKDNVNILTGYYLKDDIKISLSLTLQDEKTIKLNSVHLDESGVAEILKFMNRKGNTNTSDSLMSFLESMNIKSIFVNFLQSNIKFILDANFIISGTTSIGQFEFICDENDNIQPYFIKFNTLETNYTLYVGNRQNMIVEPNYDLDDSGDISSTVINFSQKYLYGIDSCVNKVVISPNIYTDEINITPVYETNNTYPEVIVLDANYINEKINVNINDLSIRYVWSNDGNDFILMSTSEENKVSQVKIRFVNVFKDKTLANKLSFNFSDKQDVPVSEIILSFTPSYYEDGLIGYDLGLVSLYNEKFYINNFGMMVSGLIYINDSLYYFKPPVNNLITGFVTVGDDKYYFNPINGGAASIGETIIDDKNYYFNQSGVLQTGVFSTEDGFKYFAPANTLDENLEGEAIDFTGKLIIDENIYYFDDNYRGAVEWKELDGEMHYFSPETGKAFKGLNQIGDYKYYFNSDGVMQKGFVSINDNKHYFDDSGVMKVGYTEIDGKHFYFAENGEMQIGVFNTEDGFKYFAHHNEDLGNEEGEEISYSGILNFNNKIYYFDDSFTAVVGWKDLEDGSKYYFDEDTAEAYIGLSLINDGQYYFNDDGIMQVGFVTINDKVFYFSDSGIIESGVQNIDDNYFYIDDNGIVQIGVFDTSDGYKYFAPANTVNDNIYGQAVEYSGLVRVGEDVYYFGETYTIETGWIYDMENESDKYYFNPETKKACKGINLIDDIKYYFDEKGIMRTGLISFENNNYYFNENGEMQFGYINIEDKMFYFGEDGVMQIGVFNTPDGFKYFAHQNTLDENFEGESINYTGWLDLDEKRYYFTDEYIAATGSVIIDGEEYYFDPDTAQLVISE
FadD28 binding – blocks FadD28 binding to the bisubstrate probe | fluorescence polarization | inhibition, % at 12.5 µM | 360,000 compounds, 0.22% hits | AID 588549; in the data active = inhibition above about 8.5%, passing the limit was not always enough; inconclusive = no clear call, values can overlap the other calls
BioA inh-1 – BioA (M. tuberculosis) enzyme inhibition; 360,000 compounds, 0.096% hits; purified M. tuberculosis BioA enzyme, plate reader; inhibition, % at 9.99 µM; in the data active = inhibition above about 40%; inconclusive = no clear call, values can overlap the other calls
BH1578 lux ind – induces V. cholerae light production without autoinducers; V. cholerae BH1578 lux reporter, luminescence, 6 h; activation, % at 18.7 µM; 350,000 compounds, 0.16% hits; in the data active = activation mostly above about 9.7%, no sharp cut-off; inconclusive = no clear call, values can overlap the other calls; inactive = mostly below about 3.7%
BioA inh-2 – blocks M. tuberculosis BioA aminotransferase | AID 651679 | max activity, % | shares compounds with BioA inh-1 | 310 tested, under 10 active | purified BioA enzyme, plate reader, dose response;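 note: top concentration of the dilution series was 10 µM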
HepG2 tox 2 – HepG2 viability loss. shares compounds with BioA inh-1. HepG2 cytotoxicity, plate reader. max activity, %. 310 tested, under 10 active. AID 651898
NIH3T3 tox 5 – cytotoxicity in NIH3T3 cells; 310 tested, under 10 active; plate reader; activity change, negative = cytotoxicity, % at 26 µM; shares compounds with BioA inh-1; AID 651900
Each line names hits and unclear results; the compound was inactive in the other large screens (follow-up assays come after a bar, where shown). Unless noted, the rule behind the calls is not given here.

O=S(=O)(N[C@H]1CC[C@@H](CCn2cc(C3(O)CCCC3)nn2)O[C@@H]1CO)c1ccc(F)cc1	none (no result: Y pestis TopoI, FadD28 binding, BH1578 lux ind)
CN(C(=O)CSc1nc2ccccc2c(=O)n1-c1ccccc1Cl)C1CCS(=O)(=O)C1 (stereo not given)	BioA inh-1 49.6 | BioA inh-2 inactive | HepG2 tox 2 inactive | NIH3T3 tox 5 inactive
C[C@@H]1CN([C@@H](C)CO)C(=O)c2cc(C3=CCCC3)cnc2O[C@H]1CN(C)Cc1cccc(F)c1	none (no result: Y pestis TopoI, FadD28 binding, BH1578 lux ind)
CC(C)NC(=O)Nc1ccc2c(c1)C(=O)N([C@@H](C)CO)C[C@@H](C)[C@@H](CN(C)C(=O)CCC(F)(F)F)OCCCC[C@@H](C)O2	none (no result: Y pestis TopoI, FadD28 binding, BH1578 lux ind)
O=C(Nc1cccnc1)C1CCN(S(=O)(=O)c2ccc(Cl)cc2)CC1	BioA inh-1 85.5 | BioA inh-2 inactive | HepG2 tox 2 inactive | NIH3T3 tox 5 inactive
O=C1CCCc2c1cc(C(=O)NCc1ccco1)c(=O)n2-c1ccc(Cl)cc1	BioA inh-1 50.2 (no result: TcdB GH inh) | BioA inh-2 inactive | HepG2 tox 2 inactive | NIH3T3 tox 5 inactive
O=C(Nc1ccc2c(c1)[C@H]1C[C@H](CC(=O)N3CCOCC3)O[C@H](CO)[C@H]1O2)c1cccnc1	none (no result: Y pestis TopoI, FadD28 binding, BH1578 lux ind)
O=C1CCCc2c1cc(C(=O)NCCCN1CCOCC1)c(=O)n2-c1ccc(Cl)cc1	BioA inh-1 45.0 | BioA inh-2 inactive | HepG2 tox 2 inactive | NIH3T3 tox 5 inactive
C[C@H](CO)N1C[C@H](C)[C@H](CN(C)Cc2ccc(Oc3ccccc3)cc2)Oc2ccc(NC(=O)C3CCCCC3)cc2C1=O	none (no result: Y pestis TopoI, TcdB GH inh, FadD28 binding, BH1578 lux ind)
CC(=O)c1cccc(NC(=O)NC2CCCCC2)c1	none
CN1CCCC1CCOC(C)(c1ccccc1)c1ccc(Cl)cc1 (stereo not given)	BioA inh-1 48.5 | BioA inh-2 inactive | HepG2 tox 2 inactive | NIH3T3 tox 5 inconclusive
O=C(CSc1nncs1)N1c2ccccc2Sc2ccccc21	BioA inh-1 44 (no result: TcdB GH inh) | BioA inh-2 inactive | HepG2 tox 2 inactive | NIH3T3 tox 5 inactive
O=C(C[C@@H]1CC[C@H]2[C@@H](COC[C@H](O)CN2C(=O)Cc2ccccc2)O1)NC1CCCC1	none (no result: Y pestis TopoI, FadD28 binding, BH1578 lux ind)
COc1ccc(NC2c3ccccc3C(=O)N2c2cccnc2)cc1Cl (stereo not given)	BioA inh-1 51 | BioA inh-2 inactive | HepG2 tox 2 inactive | NIH3T3 tox 5 inactive
O=C(Nc1nccs1)[C@@H]1[C@@H](CO)[C@@H]2Cn3c(ccc(-c4cccnc4)c3=O)[C@@H]2N1CC1CCCC1	none (no result: Y pestis TopoI, FadD28 binding, BH1578 lux ind)
CCC(=O)N[C@@H]1CC[C@@H](CC(=O)NCc2cc(F)cc(F)c2)O[C@@H]1CO	none (no result: Y pestis TopoI, FadD28 binding, BH1578 lux ind)
C/C=C(/C)C(=O)OC(C)(C)[C@@H]1Cc2c(ccc3ccc(=O)oc23)O1	BioA inh-1 52.8 | BioA inh-2 inactive | HepG2 tox 2 inactive | NIH3T3 tox 5 inactive
C[C@@H](NC(=O)C[C@H]1CC[C@H]2[C@@H](COC[C@H](O)CN2Cc2cc(F)ccc2F)O1)c1ccccc1	none (no result: Y pestis TopoI, FadD28 binding, BH1578 lux ind)
CCOC(=O)c1ccc(N2C(=O)c3n[nH]c(C)c3C2c2ccc(OC)c(OC)c2)cc1 (stereo not given)	BioA inh-1 101 (no result: TcdB GH inh) | BioA inh-2 inactive | HepG2 tox 2 inactive | NIH3T3 tox 5 inactive
Cc1ccccc1-n1c(SCC(=O)N(C)C2CCS(=O)(=O)C2)nc2ccccc2c1=O (stereo not given)	BioA inh-1 59.7 | BioA inh-2 inactive | HepG2 tox 2 inactive | NIH3T3 tox 5 inactive
Cc1ccc(-n2ncc3c2CC(C)(C)CC3NC(=O)CCc2cccnc2)cc1 (stereo not given)	BioA inh-1 44.7 | BioA inh-2 inactive | HepG2 tox 2 inactive | NIH3T3 tox 5 inactive
C[C@@H]1CN([C@@H](C)CO)C(=O)c2cc(C3=CCCC3)cnc2O[C@@H]1CN(C)Cc1cccnc1	none (no result: Y pestis TopoI, FadD28 binding, BH1578 lux ind)
COc1ccc(NC(=O)N(C)C[C@H]2Oc3ccc(NC(=O)C4CC4)cc3CC(=O)N([C@H](C)CO)C[C@@H]2C)cc1	none (no result: Y pestis TopoI, FadD28 binding, BH1578 lux ind)
COc1ccc(F)cc1C(=O)C1CCCN(C(=O)c2ccc(C(C)=O)s2)C1 (stereo not given)	BioA inh-1 71 | BioA inh-2 inactive | HepG2 tox 2 inactive | NIH3T3 tox 5 inactive
CC(=O)c1ccc(N2CCN(C(=O)c3ccc4c(c3)OCO4)CC2)cc1	BioA inh-1 91.2 | BioA inh-2 inactive | HepG2 tox 2 inactive | NIH3T3 tox 5 inactive
O=C(NCCc1ccc(Cl)cc1)c1ccc2c(=O)[nH]c3c(C(=O)NCC4CCCO4)sc(=S)n3c2c1 (stereo not given)	none (no result: Y pestis TopoI, FadD28 binding, BioA inh-1, BH1578 lux ind)
CNC(=O)C[C@H]1CC[C@@H]2[C@H](COc3ccc(NC(=O)Nc4cccc(C)c4)cc3C(=O)N2C)O1	none (no result: Y pestis TopoI, FadD28 binding, BH1578 lux ind)
COc1ccc(CCN(C)c2ccc(C(N)=O)cc2[N+](=O)[O-])cc1OC	BioA inh-1 49.0 | BioA inh-2 inactive | HepG2 tox 2 inactive | NIH3T3 tox 5 inactive
CCN(CC)c1ccc2cc(C(=O)c3cccs3)c(=O)oc2c1	BioA inh-1 90.9 (no result: Y pestis TopoI, BH1578 lux ind) | BioA inh-2 inactive | HepG2 tox 2 inactive | NIH3T3 tox 5 inactive
CCNC(=O)[C@H]1[C@H](CO)[C@H]2Cn3c(ccc(-c4cccc(F)c4)c3=O)[C@H]2N1C(=O)Cc1cccnc1	BioA inh-1 41.9 (no result: Y pestis TopoI, FadD28 binding, BH1578 lux ind) | BioA inh-2 inactive | HepG2 tox 2 inactive | NIH3T3 tox 5 inactive
C[C@H](CO)N1C[C@H](C)[C@H](CN(C)C(=O)NC2CCCCC2)Oc2ccc(NS(=O)(=O)c3cn(C)cn3)cc2CC1=O	none (no result: Y pestis TopoI, TcdB GH inh, FadD28 binding, BH1578 lux ind)
CC(=O)c1ccc(C(=O)N2CCCC(C(=O)c3ccc(Cl)cc3)C2)s1 (stereo not given)	BioA inh-1 49 | BioA inh-2 inactive | HepG2 tox 2 inactive | NIH3T3 tox 5 inactive
Cc1cnc(C(=O)NC2CC(C)(C)Cc3c2cnn3-c2cccc(F)c2)cn1 (stereo not given)	BioA inh-1 63.0 | BioA inh-2 inactive | HepG2 tox 2 inactive | NIH3T3 tox 5 inactive
COc1ccc(NC(=O)Nc2cccc3c2O[C@@H](CN(C)S(C)(=O)=O)[C@H](C)CN([C@@H](C)CO)C3=O)cc1	none (no result: Y pestis TopoI, FadD28 binding, BH1578 lux ind)
CCCC(=O)Nc1ccc2c(c1)C(=O)N(C)C[C@@H](OC)[C@H](C)CN(C(=O)C1CCCC1)[C@@H](C)CO2	none (no result: Y pestis TopoI, FadD28 binding, BH1578 lux ind)
O=C(Nc1cccc(F)c1)C1CCCN(c2cnccn2)C1 (stereo not given)	BioA inh-1 53.3 | BioA inh-2 inactive | HepG2 tox 2 inactive | NIH3T3 tox 5 inactive
O=C(C1CCOCC1)N1CC[C@@H]2[C@H]1c1cc(Br)ccc1N[C@@H]2CO	BioA inh-1 74 (no result: Y pestis TopoI, FadD28 binding, BH1578 lux ind) | BioA inh-2 inactive | HepG2 tox 2 inactive | NIH3T3 tox 5 inactive
O=C(Nc1nccs1)[C@H]1[C@H](CO)[C@H]2Cn3c(ccc(-c4cccnc4)c3=O)[C@H]2N1CC1CCCC1	BioA inh-1 51.7 (no result: Y pestis TopoI, FadD28 binding, BH1578 lux ind) | BioA inh-2 inactive | HepG2 tox 2 inactive | NIH3T3 tox 5 inactive
O=C(NCc1ccccc1)c1cccc(COc2cc(Cl)ccc2Cl)c1	none
Cc1cc(=O)n2nc(N3CCCC(C(=O)N4CCOCC4)C3)sc2n1 (stereo not given)	none (no result: TcdB GH inh)
Cc1ccccc1S(=O)(=O)N1C[C@H](O)COC[C@H]2O[C@@H](CC(=O)N3CCN(C)CC3)CC[C@@H]21	none (no result: Y pestis TopoI, FadD28 binding, BH1578 lux ind)
CC(=O)c1ccc(NC(=O)CN2CCN(c3ccccc3)CC2)cc1	BioA inh-1 54.7 | BioA inh-2 inactive | HepG2 tox 2 inactive | NIH3T3 tox 5 inactive
CO[C@H]1CN(C)C(=O)c2ccc(NC(C)=O)cc2OC[C@@H](C)N(C(=O)c2ccc(F)cc2)C[C@H]1C	BioA inh-1 49.6 (no result: Y pestis TopoI, FadD28 binding, BH1578 lux ind) | BioA inh-2 inactive | HepG2 tox 2 inactive | NIH3T3 tox 5 inactive
